Assay outcomes: PubChem BioAssay, several laboratories
L major viab – Leishmania major promastigote growth inhibition, primary screen; Leishmania major promastigotes, resazurin fluorescence viability; inhibition, % at 10 µM; 200,000 tested, 9% active; in the data active = inhibition above about 50%;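 also: promastigotes grown with compound for 44 hours at 28 °C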
ROMK primary – ROMK potassium channel modulators, primary screen, cell-based, thallium flux, MLSMR library; ATP-sensitive inward rectifier potassium channel 1 (Homo sapiens), P48048; Tet-inducible ROMK, thallium flux fluorescence; actives lie on both sides; B-score at 10 µM; 130,000 tested, 2% active;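 active = signal ratio slope over the read window, or its plate-corrected B-score, at least 3 SD from the plate mean, either direction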;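 also: B-score of the F/F0 ratio slope over 7 to 12 s after thallium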
INS promoter inh – inhibitors of insulin promoter-driven GFP, primary screen, imaging, TRM-6 cells (human fetal islet line), eGFP reporter, cell count; reporter expression induced with tamoxifen; 130,000 tested, 0.9% active; inhibition, % at 2 µM;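 active = inhibition above the mean plus 3 SD, with well images judged a real hit on visual review, cut at about 60% in these data, passing the limit was not always enough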
bCat KO growth – primary screen for growth suppressors in beta-catenin knockout HCT116 cells (colon tumor, human); HCT116 beta-catenin knockout viability, CellTiter-Glo, 60 h; hits give low values; viability, % at 10 µM; 140,000 tested, 1.5% active; AID 818, 2007;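 active = viability at or under a set limit, the compound median less 4 SD, cut at about 6% in these data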
PTEN del growth – growth suppression of PTEN-null HCT116, primary screen, cell-based, CellTiter-Glo | viability, % at 10 µM | HCT116 PTEN-null viability, 60 h; hits give low values | 140,000 tested, 1.2% active;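 active = viability at or below a set limit, 4 SD under the median of all tested compounds, cut at about 3.7% in these data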;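 also: PTEN knockout HCT116 line with beta catenin targeted HCT116 as companion control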
p97 ATPase inh – inhibitors of human p97 ATPase, primary screen, biochemical. Transitional endoplasmic reticulum ATPase (Homo sapiens), P55072. recombinant p97 ATPase, Kinase-Glo ATP luminescence, 3 h. inhibition, % at 8 µM. 220,000 tested, 0.42% active. AID 1481, 2009; in the data active = inhibition above about 15%
Hits are given with their value. The list is not random: actives were taken first. Their share in the collection is about 10%.

Results for Cc1ccccc1NC(=O)Nc1nnc(Cc2ccc([N+](=O)[O-])cc2)s1 ?
L major viab: inactive; ROMK primary: inactive; bCat KO growth: inactive; PTEN del growth: inactive; p97 ATPase inh: inactive

What do the screens show for `Cc1ccc(NS(=O)(=O)c2ccc(OCC(N)=O)cc2)cc1`?
L major viab: inactive; ROMK primary: inactive; INS promoter inh: inactive; p97 ATPase inh: inactive

How did O=C1NC(NS(=O)(=O)c2ccc(Cl)cc2)(C(F)(F)F)C(=O)N1c1ccccc1 (centres undefined) do in these assays?
L major viab: inactive; ROMK primary: inactive; INS promoter inh: inactive; bCat KO growth: inactive; PTEN del growth: inactive; p97 ATPase inh: inactive

Results for Cc1ccc(C(c2nnnn2C2CCCCC2)N(C)C2CCCCC2)cc1 (centres undefined) ?
L major viab: 72; ROMK primary: inactive; bCat KO growth: inactive; PTEN del growth: inactive; p97 ATPase inh: inactive

What do the screens show for `CN1CCc2c(n(CC(O)CN3CCN(CCO)CC3)c3ccccc23)C1=O` (centres undefined)?
L major viab: inactive; ROMK primary: inactive; INS promoter inh: inactive; p97 ATPase inh: inactive

Results for N#Cc1nc(Cc2cccc3ccccc23)oc1NCCN1CCOCC1 ?
L major viab: 72.2; ROMK primary: inactive; INS promoter inh: inactive; bCat KO growth: inactive; PTEN del growth: inactive; p97 ATPase inh: inactive

Results for C(=C\c1ccccc1)/CN1CCN(Cc2ccc3c(c2)OCCO3)CC1 ?
L major viab: 92; INS promoter inh: inactive; bCat KO growth: inactive; PTEN del growth: inactive; p97 ATPase inh: inactive

Results for C/C(=C\c1ccco1)CN1CCN(Cc2ccc(C)o2)C(CCO)C1 (centres undefined) ?
L major viab: inactive; ROMK primary: inactive; p97 ATPase inh: inactive

Results for CCN(CC)c1ccc(C=NCCc2ccc(S(N)(=O)=O)cc2)cc1 ?
L major viab: inactive; ROMK primary: inactive; INS promoter inh: inactive; p97 ATPase inh: inactive

How did O=C1OC2CC3CC1CC(O)(C3)C2 (centres undefined) do in these assays?
L major viab: inactive; ROMK primary: inactive; INS promoter inh: 86; bCat KO growth: inactive; PTEN del growth: inactive; p97 ATPase inh: inactive

Results for Cc1nc2ccc(NC(=O)c3cc(S(=O)(=O)N(C)c4ccccc4)ccc3Cl)cc2s1 ?
L major viab: inactive; ROMK primary: inactive; INS promoter inh: inactive; bCat KO growth: inactive; PTEN del growth: inactive; p97 ATPase inh: inactive

Results for Cc1cccc(OCCn2c(-c3ccco3)nc3ccccc32)c1 ?
L major viab: inactive; INS promoter inh: inactive; bCat KO growth: inactive; PTEN del growth: inactive; p97 ATPase inh: inactive

How did Cc1ccc(-c2[nH]ncc2/C=N/n2c(COc3ccccc3C)nc3ccccc3c2=O)cc1 do in these assays?
L major viab: 75.2; ROMK primary: inactive; INS promoter inh: inactive; bCat KO growth: inactive; PTEN del growth: inactive; p97 ATPase inh: inactive

How did Cc1c(Cl)cccc1NC(=S)N1CCC(N(C)CC2CCCO2)CC1 (centres undefined) do in these assays?
L major viab: 83; INS promoter inh: inactive; p97 ATPase inh: inactive

How did O=c1c2cc(NC(=S)NCCCN3CCC(Cc4ccccc4)CC3)ccc2nc2n1CCCCC2 do in these assays?
L major viab: 99.5; ROMK primary: inactive; p97 ATPase inh: inactive

Results for COCCN(Cc1cc2cc3c(cc2nc1Cl)OCO3)C(=O)c1ccc(C)cc1 ?
L major viab: inactive; ROMK primary: inactive; INS promoter inh: inactive; p97 ATPase inh: inactive

Results for COCCCNC(=O)/C(C#N)=C/c1cccc(NC(=O)c2ccccc2Cl)c1 ?
L major viab: 75; INS promoter inh: inactive; bCat KO growth: inactive; PTEN del growth: inactive; p97 ATPase inh: inactive

How did CCC1(CC)N=C(c2ccccc2)C(=S)N1 do in these assays?
L major viab: inactive; ROMK primary: inactive; INS promoter inh: inactive; p97 ATPase inh: inactive

What do the screens show for `O=c1c2ccccc2n(Cc2cccc(F)c2)c(=O)n1C1CCCC1`?
L major viab: 64; bCat KO growth: inactive; PTEN del growth: inactive; p97 ATPase inh: inactive

How did CC(C)(C)NC(=O)C(c1ccncc1)N(Cc1ccco1)C(=O)c1ccc(-c2ccccc2)[nH]1 (centres undefined) do in these assays?
L major viab: 74; ROMK primary: inactive; INS promoter inh: inactive; p97 ATPase inh: inactive

How did O=C(COc1cccnc1[N+](=O)[O-])Nc1ccc(Cl)c(S(=O)(=O)N2CCOCC2)c1 do in these assays?
p97 ATPase inh: inactive

How did CCC(C)(C)n1nnnc1C(c1ccc(C)cc1)N1CCCC1 (centres undefined) do in these assays?
L major viab: 65; bCat KO growth: inactive; PTEN del growth: inactive; p97 ATPase inh: inactive

How did CC(C)C(c1nnnn1Cc1ccco1)N1CCN(c2cccc(Cl)c2)CC1 (centres undefined) do in these assays?
L major viab: 85; INS promoter inh: inactive; bCat KO growth: inactive; PTEN del growth: inactive; p97 ATPase inh: inactive

What do the screens show for `CC(C)CCN1C(=O)c2ccc(C(=O)OCn3nnc4ccccc4c3=O)cc2C1=O`?
L major viab: inactive; ROMK primary: inactive; bCat KO growth: inactive; PTEN del growth: inactive; p97 ATPase inh: inactive

How did O=C(CSCc1ccc(Br)cc1)N1CCCC1 do in these assays?
L major viab: inactive; ROMK primary: inactive; p97 ATPase inh: inactive

Results for CCOc1cc(/C=N/NC(=O)C(=O)NCCCOC(C)C)cc(Br)c1O ?
L major viab: 70; ROMK primary: inactive; INS promoter inh: inactive; bCat KO growth: inactive; PTEN del growth: inactive; p97 ATPase inh: inactive

What do the screens show for `CCc1nc(N2CCN(C(=O)c3ccco3)CC2)c2oc3ccccc3c2n1`?
L major viab: 82.7; bCat KO growth: inactive; PTEN del growth: inactive; p97 ATPase inh: inactive

How did CCCn1cc(CN2CCN(Cc3ccc(C)o3)C(CCO)C2)c(C)n1 (centres undefined) do in these assays?
L major viab: inactive; ROMK primary: inactive; p97 ATPase inh: inactive

Results for Cc1nc2ccccc2nc1N1CCCC1 ?
ROMK primary: inactive; p97 ATPase inh: inactive

Results for COc1ccc(NS(=O)(=O)c2cc(NC(=O)c3ccccc3F)ccc2N2CCCC2)cc1 ?
p97 ATPase inh: inactive

Results for COc1ccccc1N(C)S(=O)(=O)c1ccc(C(=O)OC(C)C(=O)NCc2ccc3c(c2)OCO3)cc1 (centres undefined) ?
L major viab: 98; p97 ATPase inh: inactive

What do the screens show for `COc1ccc(/C=C2\CC/C(=C\c3ccc(OC)cc3OC)C2=O)c(OC)c1`?
L major viab: inactive; ROMK primary: -2.73; INS promoter inh: inactive; p97 ATPase inh: inactive
